# HEK293 viab – cell viability loss counter-screen; 0.12% of 150,000 active; HEK-293-SNCA-luc viability, GF-AFC fluorescence, 24 h; Potency, µM (top dose mostly 57.1 µM), without a hit: at the top dose activity change, negative = cytotoxicity, usual class: cytotoxic;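 further: potency means the concentration at half of the fitted maximal effect; 0% = DMSO-treated cells and -100% = medium-only wells without cells; nearly all actives have a fitted effect of over 30% in size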
#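 Cytotoxicity counterscreen: after 24 h compound treatment of genome-edited SNCA-luciferase HEK-293 cells, live-cell protease substrate GF-AFC read by fluorescence after 30 min; activity scaled between DMSO (0%) and medium-only (-100%), curves Hill-fitted.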
# SNCA expr inh – reduces expression of the alpha-synuclein gene. Potency, µM (series often up to 57.2 µM), without a hit: at the top dose activity change, negative = inhibition, usual class: inhibitors. HEK-293 SNCA-luciferase knock-in, luminescence, 24 h. 0.17% of 140,000 active;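 further: potency means the concentration at half of the fitted maximal effect; plate controls were DMSO cells for no effect and cell-free wells for full effect; nearly all actives have a fitted effect of over 45% in size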
# IP6K1 inhibitor – blocks human inositol hexakisphosphate kinase 1. activity change, % (series mostly up to about 58 µM). 0.81% of 140,000 active. Q92551. AID 1645851. IP6K1 kinase, ADP-Glo luminescence, 2 h; hits give low values; in the data active means activity change below about -25%; further: on the % scale 0 is the no-effect control and ±100 the full control effect
#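 ADP-Glo luminescence measures ADP made by human IP6K1 during a 2 h RT reaction with ATP/IP6 (mix at 1.3 mM/130 uM); top library doses 57.5 and 19.1 uM final.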
# KDM5B inhibitor – KDM5B demethylase inhibition; Q9UGL1; KDM5B demethylase, FDH-coupled NADH fluorescence (FDH is formaldehyde dehydrogenase); Potency, µM (series often up to 57.7 µM), hits mostly inhibitors; 2.6% of 220,000 active; AID 1347165; further: potency means the concentration at half of the fitted maximal effect; 0% is about no effect; nearly all actives have a fitted effect of over 70% in size
# Target sequence (Q9UGL1 whole entry, looked up): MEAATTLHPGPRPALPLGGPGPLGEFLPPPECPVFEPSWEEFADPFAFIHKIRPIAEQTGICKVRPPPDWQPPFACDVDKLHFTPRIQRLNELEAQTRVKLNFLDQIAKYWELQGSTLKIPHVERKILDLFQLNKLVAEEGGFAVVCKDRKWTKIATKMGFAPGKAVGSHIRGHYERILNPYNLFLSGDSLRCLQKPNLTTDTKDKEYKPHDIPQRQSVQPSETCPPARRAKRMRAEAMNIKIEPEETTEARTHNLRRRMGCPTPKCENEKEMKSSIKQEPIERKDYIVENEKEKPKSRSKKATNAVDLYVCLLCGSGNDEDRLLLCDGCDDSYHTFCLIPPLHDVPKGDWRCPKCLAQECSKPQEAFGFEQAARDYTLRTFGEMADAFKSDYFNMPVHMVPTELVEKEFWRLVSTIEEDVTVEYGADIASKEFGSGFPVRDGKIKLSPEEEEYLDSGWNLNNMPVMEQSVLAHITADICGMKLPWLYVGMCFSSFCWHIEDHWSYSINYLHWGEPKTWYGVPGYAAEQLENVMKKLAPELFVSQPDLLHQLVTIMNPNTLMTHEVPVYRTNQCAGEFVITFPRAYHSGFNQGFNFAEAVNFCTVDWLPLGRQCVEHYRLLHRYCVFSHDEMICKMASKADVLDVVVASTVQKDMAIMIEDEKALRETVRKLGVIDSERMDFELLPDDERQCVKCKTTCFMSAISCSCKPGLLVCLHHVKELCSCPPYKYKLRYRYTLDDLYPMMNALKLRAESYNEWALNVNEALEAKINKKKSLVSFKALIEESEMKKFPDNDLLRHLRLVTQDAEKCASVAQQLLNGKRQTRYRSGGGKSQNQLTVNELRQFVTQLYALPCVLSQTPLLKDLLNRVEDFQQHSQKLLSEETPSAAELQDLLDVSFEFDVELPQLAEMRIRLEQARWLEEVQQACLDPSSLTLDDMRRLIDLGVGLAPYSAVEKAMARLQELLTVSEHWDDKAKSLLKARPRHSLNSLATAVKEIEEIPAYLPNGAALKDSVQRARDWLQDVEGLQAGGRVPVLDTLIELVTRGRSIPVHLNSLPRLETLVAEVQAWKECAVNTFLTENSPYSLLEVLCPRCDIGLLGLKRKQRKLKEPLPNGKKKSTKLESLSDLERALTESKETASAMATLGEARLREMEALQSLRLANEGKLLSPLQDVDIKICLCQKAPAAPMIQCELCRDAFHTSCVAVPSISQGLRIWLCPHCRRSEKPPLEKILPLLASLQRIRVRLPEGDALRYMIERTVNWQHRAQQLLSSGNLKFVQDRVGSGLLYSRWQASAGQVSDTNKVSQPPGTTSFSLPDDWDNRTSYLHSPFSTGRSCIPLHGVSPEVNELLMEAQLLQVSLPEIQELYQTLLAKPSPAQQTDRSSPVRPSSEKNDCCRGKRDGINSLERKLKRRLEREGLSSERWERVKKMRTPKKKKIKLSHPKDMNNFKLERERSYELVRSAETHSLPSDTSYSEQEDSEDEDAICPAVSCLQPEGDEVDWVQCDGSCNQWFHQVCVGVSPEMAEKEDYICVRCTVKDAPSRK
#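 KDM5BΔAP (200 nM final) in 50 mM HEPES pH 7.5, 0.01% Tween-20 was preincubated 10 min at RT with compound over a concentration range. Substrate mix (H3K4me3 12.5 µM, α-KG 25 µM, Fe²⁺, ascorbate, NAD⁺, FDH) was added, and NADH fluorescence change over 30 min gave dose-response curves.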
# The depositor's hits bear a star; i = inactive; ? = inconclusive; · = no result given; [ ] = remark or other dose. Only some compounds are listed: those with a hit (about 2.9% of all), similar ones and a draw of the others. Unless noted, the call rests on the fitted dose curve; in most records, active means well fitted curve in the direction sought with a large enough effect; inconclusive means small, poorly fitted or top-dose-only effect, or another doubt; inactive means no such curve, though single readings can be large; an effect the other way counts as inactive or inconclusive.
SMILES,HEK293 viab,SNCA expr inh,IP6K1 inhibitor,KDM5B inhibitor
COCCCNC(=O)c1c(C)noc1-c1cc(OC)c(OC)c(OC)c1,10%,4%,23,32µM*
CN1CCC([C@@H]2CN(C(=O)c3ccc4cc[nH]c4c3)C[C@H]2C(N)=O)CC1,-2%[12.5 µM],39%,-7,20µM*
Cc1ccccc1CC(=O)NCc1nnc2ccc(-c3ccccc3)nn12,-12%,-7%,2,32µM*
COc1ccc(CN(C)Cc2cc(=O)oc3c(C)c(C)ccc23)cc1,·,·,·,i
COCCN1Cc2ccc(NCC(C)C)nc2C(C)(C(=O)Nc2ccccc2)C1 (stereo not drawn),-11%[87.6 µM],-8%[87.6 µM],8,?
COc1ccc(-c2ccc3nnc(CNC(=O)c4nccc5ccccc45)n3n2)cc1,-9%,-13%,-3,?
CN(C)Cc1nnc(C2CC(Nc3cncc(C(=O)N(C)C)n3)C2)n1C (stereo not drawn),2%,2%,0,28µM*
O=C(Cc1ccccc1Cl)NCc1nnc2c(-c3nc(C4CC4)no3)cccn12,1%,-14%,4,?
COc1ccc(-c2cc(C(=O)NCC3CC3)c3c(C4CCNC4)noc3n2)cc1 (stereo not drawn),3%,-4%,13,79µM*
CC(C)N1C[C@H](O)C[C@H]1c1nnc2n1CCN(C(=O)c1ccsc1)C2,0%[12.5 µM],25µM*,0,?
COc1ccc(-c2cc(-c3c(C)noc3C)cc3c2C(=O)N(C)C3)cn1,-15%[87.6 µM],-16%[87.6 µM],16,32µM*
O=C(/C(C=Nc1ccccc1F)=C(/O)c1ccco1)C(F)(F)F,·,·,·,i
CN(Cc1cccn1C)C(=O)c1ccc(C(F)(F)F)cc1,2%[87.6 µM],41%[87.6 µM],15,i
CC(C)S(=O)(=O)N1CCC(Nc2cccnc2)C1 (stereo not drawn),-7%,-1%,10,8.9µM*
CCc1ccc(-c2csc(/C(C#N)=C/Nc3c(C)cc(C)cc3C)n2)cc1,·,·,·,i
COc1ccc(-c2ccnc(N[C@H]3CO[C@H]4[C@@H]3OC[C@@H]4NC(=O)c3ccc4c(c3)OCO4)n2)cc1,?,?,-19,i
Cc1noc2c(-c3ccc(N4CCOCC4)cc3)cc(-c3cccnc3)nc12,28%[87.6 µM],?,0,?
Cc1ccc(C(=O)N2CCCC(c3nn[nH]n3)C2)cn1 (stereo not drawn),7%,4%,-12,22µM*
c1cc(N2CCCCC2)ccc1-c1n[nH]c(C2CCOC2)n1 (stereo not drawn),-10%,-40%,2,22µM*
CN(C(=O)c1cc(C2CC2)[nH]n1)C1CCc2nn(CC3CC3)c(=O)n2CC1 (stereo not drawn),?,43%,-10,i
O=C(NCC1CC1)c1nc2c(o1)CCN(Cc1ccc3[nH]ccc3c1)CC2,0%[87.6 µM],15%[87.6 µM],20,i
O=C(O)CCn1ncc2cc(OC3CCN(C(=O)Oc4ccccc4Cl)CC3)ccc21,1%,1%,5,i
O=C1[C@@H]2C[C@@H](CN2Cc2cnc3ccccc3c2)Oc2ccccc2N1CC1CC1,?,-26%[87.6 µM],-9,45µM*
CC(=O)N1Cc2ccccc2CC2(CCCN(CC3CCNC3)C2)C1 (stereo not drawn),0%,-11%,1,25µM*
O=C(NCc1nnc2ccc(-c3ccccc3)nn12)c1ccccc1F,-12%,27%,15,28µM*
SMILES,HEK293 viab,SNCA expr inh,IP6K1 inhibitor,KDM5B inhibitor
Cc1noc(-c2ccn3c(CNC(=O)c4cc5ccccc5[nH]4)nnc3c2)n1,-10%,2%,28,?
COc1ccc(-c2ccnc3nc(CCc4ccccc4)nn23)cc1OC,4%,41%,-15,22µM*
CC(C)n1c(CNC(=O)C[C@H]2NC(=O)c3ccccc3NC2=O)nc2ccccc21,1%,11%,1,28µM*
Cc1cccc(CNC(=O)NCC2CCN(Cc3ccncc3)C2)c1 (stereo not drawn),-6%,-24%,16,14µM*
COc1ccc(OC)c(CN2CCNc3cc(-c4ccccc4)ncc3C2)c1,?,12%[87.6 µM],-16,i
Cc1ccc(-c2cn[nH]c2C2CCCN(C(=O)c3[nH]ncc3Cl)C2)cc1 (stereo not drawn),?,?,5,i
CN1CCC(CNc2nccc(C3(c4ccccc4Cl)CCNCC3)n2)C1 (stereo not drawn),-3%,-22%,5,?
COc1ccc(C(=O)N2CCCN(c3nnc4ccc(Cl)cn34)CC2)cn1,-12%,22%,13,22µM*
COc1ccc(CCC(=O)N2CCCC(Cn3c(C)cnc3-c3ccncc3)C2)cc1 (stereo not drawn),2%,17%,15,·
Cn1cc(CN2Cc3c(cc(N4CCOCC4)nc3-c3cccnc3)C2=O)cn1,4%[87.6 µM],7%[87.6 µM],16,35µM*
CC(NC(=O)c1ccccc1SCc1cccs1)c1cccs1 (stereo not drawn),·,·,·,i
COc1ccc(-c2cc3c(=O)n(CCNC(=O)c4c(F)cccc4Cl)ccn3n2)cc1,-8%,105%,1,22µM*
CCCc1noc(-c2cccn3c(CNC(=O)c4ccc(N(C)C)cc4)nnc23)n1,-21%,-10%,10,?
O=C(O)CCC(=O)N[C@H]1CCN2C(=O)c3cc(-c4ccc(Cl)cc4)ccc3NC(=O)[C@H]12,2%[87.6 µM],-22%[87.6 µM],-12,32µM*
COc1cc(OC)cc(C(=O)NCCn2ccn3nc(-c4cccc(OC)c4)cc3c2=O)c1,-14%,39%,-13,?
COc1cc(Br)c(Nc2nc(-c3c(C)nc4ncccn34)cs2)c(Br)c1,6µM*,·,-13,·
O=C(c1c[nH]c2ccccc12)C(Sc1cc(Cl)ccc1Cl)c1ccccc1 (stereo not drawn),·,·,·,i
COc1ccccc1CNC(=O)c1scnc1C,·,·,·,i
CC1(C(=O)NC2COC2)CN(Cc2ccccc2)Cc2ccc(Nc3ccccc3)nc21 (stereo not drawn),-14%[87.6 µM],-20%[87.6 µM],-3,35µM*
COc1cccc(-c2nc3cnccn3c2NCCC(=O)Nc2cccc(Cl)c2)c1,?,-1%,2,28µM*
COc1cc(-c2nc(-c3c(C)noc3C)cc3cc(C)oc23)ccn1,-7%[87.6 µM],19%[87.6 µM],8,35µM*
Cc1cc(C)c(CNC(=O)c2cc(-c3cnn(C)c3)cc3c2OCCN3C)c(=O)[nH]1,-6%[87.6 µM],24%[87.6 µM],-21,32µM*
CC/C=C(/C)C(=O)N1CCCC(C(=O)NCC2CC2)C1 (stereo not drawn),·,·,·,i
Cc1ccc(-c2ccc3nnc(CNC(=O)c4cccnc4)n3n2)cc1,-15%,-15%,-6,32µM*
Cc1noc(C)c1-c1cc2cc(CN(C)C)oc2c(NCc2cccnc2)n1,-1%[87.6 µM],102%[87.6 µM],14,i
O=C(CN1C(=O)NC(c2ccc(Cl)cc2)C2=C1COC2=O)Nc1ccccc1 (stereo not drawn),-8%,?,2,i
CCS(=O)(=O)N1CCc2c(c(CN3CCOCC3)nn2C)C1,9%,33%,8,·
FC(F)(F)c1cccc(Nc2nc(CN3CCOCC3)nc3sc4c(c23)CCCC4)c1,·,·,·,i

# Screens from PubChem.
